Assay results published in the supplement of paper PMC8975748.
Counter-ions that a name gives are not always drawn. ± gives the standard deviation of the averaged measurements.

tested on: Saccharomyces cerevisiae BY4741 SeMeCo community; assay: mean cell size (pixel area) (pixels); higher = larger cells; settings: 10 µM; 24 h; SM minimal medium
Outline: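 Mean cell pixel area per well was measured in a four-plasmid fluorescent community of Saccharomyces cerevisiae BY4741, where every plasmid complements one auxotrophy and carries a fluorescent marker. Cells from an overnight preculture at OD600 = 1.0 were diluted to OD600 = 0.3 and dispensed at 70 µl into 384-well plates acoustically predosed with drug to a final 10 µM in SM medium. Incubation lasted 24 h, followed by paraformaldehyde fixation, automated confocal imaging and analysis in Harmony. Reported figures are averaged over 3 replicates. Same SeMeCo high-content imaging drug screen: Selleck FDA-approved drugs at 10 µM, 24 h in SM medium, 384-well plates, 3 replicates.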

Row | SMILES | mean cell size
1 | CC1(C)S[C@@H]2[C@H](N)C(=O)N2[C@H]1C(=O)O [6-Aminopenicillanic acid] | 12.1 ± 0.25
2 | [O-][n+]1ccccc1[S-].[O-][n+]1ccccc1[S-].[Zn+2] [Zinc Pyrithione] | 15.2 ± 0.23
3 | C[CH2][Hg][S]c1ccccc1C(=O)[O-].[Na+] [Thimerosal] | 12.3 ± 0.52
4 | C=CC[C@]1(O)CC[C@H]2[C@@H]3CCC4=CC(=O)CCC4=C3C=C[C@@]21C [Altrenogest] | 12.58 ± 0.1
5 | NC(=O)CN1CCCC1=O [Piracetam] | 12.47 ± 0.028
6 | C=CN1CCCC1=O.II [Povidone iodine] | 12.5 ± 0.22
7 | Nc1nc(N)nc(NC2CC2)n1 [Cyromazine] | 12.46 ± 0.1
8 | CC(C)N(CCC(C(N)=O)(c1ccccc1)c1ccccn1)C(C)C (centres undefined) [Disopyramide] | 12.27 ± 0.1
9 | CN1c2ccccc2C(NCCCCCCC(=O)O)c2ccc(Cl)cc2S1(=O)=O (centres undefined) [Tianeptine sodium] | 12.6 ± 0.24
10 | C[C@@H]1O[C@@H](O[C@H]2C[C@@H](O)[C@]3(CO)[C@H]4[C@H](O)C[C@]5(C)[C@@H](C6=CC(=O)OC6)CC[C@]5(O)[C@@H]4CC[C@]3(O)C2)[C@H](O)[C@H](O)[C@H]1O [Ouabain] | 12.3 ± 0.32
11 | Oc1cccc2cccnc12 [8-Hydroxyquinoline] | 12.61 ± 0.039
12 | CC[N+](C)(CC)CCOC(=O)C(O)(c1ccccc1)c1ccccc1 [Methylbenactyzine Bromide] | 12.6 ± 0.34
13 | Cc1cc(O)ccc1Cl [Chlorocresol] | 12.6 ± 0.13
14 | CNC1CC(N)C(O)C(OC2OC(CO)C(O)C3OC4(OC(C(N)CO)C(O)C(O)C4O)OC23)C1O (centres undefined) [Hygromycin B] | 11.8 ± 0.24
15 | CN1[C@@H]2C[C@@H](OC(=O)[C@H](CO)c3ccccc3)C[C@H]1[C@@H]1O[C@@H]12 [Scopolamine HBr] | 12.5 ± 0.14
16 | COc1ccc(C(CN(C)C)C2(O)CCCCC2)cc1 (centres undefined) [Venlafaxine HCl] | 12.3 ± 0.27
17 | COc1ccc2c(c1)[C@]13CCCC[C@@H]1[C@H](C2)N(C)CC3 [Dextromethorphan hydrobromide hydrate] | 12.5 ± 0.24

Row | SMILES | mean cell size
18 | COc1ccc2[nH]cc(CCN)c2c1 [5-Methoxytryptamine] | 12.18 ± 0.062
19 | O=c1cccc2n1C[C@@H]1CNC[C@H]2C1 [Cytisine] | 12.6 ± 0.21
20 | Cc1cc(C(C#N)c2ccc(Cl)cc2)c(Cl)cc1NC(=O)c1cc(I)cc(I)c1O (centres undefined) [Closantel] | 12.3 ± 0.27
21 | CN[C@@H]1[C@@H](O)[C@@H](O[C@@H]2[C@@H](O)[C@H](O[C@H]3O[C@H](CN)CC[C@H]3N)[C@@H](N)C[C@H]2N)OC[C@]1(C)O.CN[C@@H]1[C@@H](O)[C@@H](O[C@@H]2[C@@H](O)[C@H](O[C@H]3O[C@H]([C@@H](C)N)CC[C@H]3N)[C@@H](N)C[C@H]2N)OC[C@]1(C)O.CN[C@@H]1[C@@H](O)[C@@H](O[C@@H]2[C@@H](O)[C@H](O[C@H]3O[C@H]([C@@H](C)NC)CC[C@H]3N)[C@@H](N)C[C@H]2N)OC[C@]1(C)O [Gentamicin Sulfate] | 12.1 ± 0.15
22 | COc1cc2c(cc1OC)C1CC(=O)C(CC(C)C)CN1CC2 (centres undefined) [Tetrabenazine (Xenazine)] | 12.62 ± 0.049
23 | C[C@@H]1CC[C@H]2[C@@H](C)C(=O)O[C@@H]3O[C@@]4(C)CC[C@@H]1[C@]32OO4 [Artemisinin] | 12.3 ± 0.3
24 | CC(C)(O)C(Cl)(Cl)Cl [Chlorobutanol] | 12.5 ± 0.16
25 | C[C@H]1O[C@H](O[C@H]2[C@H](O)[C@@H](O)[C@@H](O)[C@H](O)[C@@H]2O)[C@@H](N)C[C@@H]1NC(=N)C(=O)O [Kasugamycin hydrochloride] | 12.1 ± 0.21
26 | C[N+]12CCC(CC1)C(OC(=O)C(O)(c1ccccc1)c1ccccc1)C2 (centres undefined) [Clidinium Bromide] | 12.4 ± 0.13
27 | Nc1ccncc1 [4-Aminopyridine] | 12.2 ± 0.16
28 | NCCc1c[nH]c2ccc(O)cc12 [Serotonin HCl] | 12.2 ± 0.41
29 | O=[N+]([O-])C(Br)(CO)CO [Bronopol] | 12.2 ± 0.43
30 | CCN(C)C(=O)Oc1cccc([C@H](C)N(C)C)c1 [Rivastigmine Tartrate] | 12.38 ± 0.056
31 | CC[C@H]1CN2CC[C@]3(C(=O)Nc4ccccc43)[C@@H]2C[C@@H]1/C(=C\OC)C(=O)OC [Rhynchophylline] | 12.38 ± 0.1
32 | CN[C@@H]1[C@@H](O)[C@@H](O[C@@H]2[C@@H](O)[C@H](O[C@H]3O[C@H]([C@@H](C)O)[C@@H](O)[C@H](O)[C@H]3N)[C@@H](N)C[C@H]2N)OC[C@]1(C)O [Geneticin (G418 Sulfate)] | 11.99 ± 0.045
33 | Cc1cc(C(C#N)c2ccc(Cl)cc2)c(Cl)cc1NC(=O)c1cc(I)cc(I)c1O (centres undefined) [Closantel Sodium] | 12.2 ± 0.24
34 | N#Cc1nn(-c2c(Cl)cc(C(F)(F)F)cc2Cl)c(N)c1[S+]([O-])C(F)(F)F (centres undefined) [Fipronil] | 12.3 ± 0.2
